Data on six compounds can be found in the supplement of paper PMC9694430.

Common to all, as to experiment: thermal shift delta Tm vs DMSO control; higher = stronger stabilization (binding)
Conditions in all cases: 12.5 µM; protein concentration 2 µM

One assay relates to LOC_OS01G57100-cb003. The method in brief: (§1)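 Thermal shift values come from differential scanning fluorimetry on purified rice kinase domains made in E. coli, with melting temperatures obtained from Boltzmann fits. Samples of 19.5 μl held 2 μM kinase, 100 mM potassium phosphate pH 7.5, 150 mM NaCl, 10% glycerol, 5 × SYPRO Orange and compound in DMSO, and were heated from 25°C to 95°C at 0.05°C/s. Each shift is a triplicate mean relative to the DMSO-only protein sample.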

The test system of a further assay is LOC_OS01G60330-cb001. The method in brief:
as §1

In another assay the test system is LOC_OS01G60700-cb002. An outline of the steps:
as §1

For a further assay, the system named is LOC_OS01G63280-cb003. The method in brief: as §1
The next assay deals with LOC_OS01G67340-cb003. The method in brief: as §1
A further assay deals with LOC_OS01G70970-cb002. The method in brief: as §1
The subject of another assay is LOC_OS02G07810-cb001. An outline of the steps: as §1
Another assay relates to LOC_OS02G08530-cb003. The method in brief: as §1
The next assay has as its system LOC_OS02G14120-cb001. The method in brief: as §1
The subject of a further assay is LOC_OS02G17970-cb001. The method in brief:
as §1

In another assay the test system is LOC_OS02G45750-cb003. An outline of the steps:
as §1

The next assay relates to LOC_OS02G54510-cb004. An outline of the steps: as §1
Another assay has as its system LOC_OS03G04050-cb001. An outline of the steps:
as §1

A further assay concerns LOC_OS03G12390-cb001. The method in brief: as §1
The next assay has as its system LOC_OS03G27990-cb004. The method in brief:
as §1

Another assay concerns LOC_OS03G50450-cb001. The method in brief:
as §1

The test system of a further assay is LOC_OS03G50810-cb003. An outline of the steps:
as §1

A further assay deals with LOC_OS04G35114-cb001. The method in brief:
as §1

The test system of the next assay is T1, LOC_OS04G38480-cb003.
T1 sequence (whole entry): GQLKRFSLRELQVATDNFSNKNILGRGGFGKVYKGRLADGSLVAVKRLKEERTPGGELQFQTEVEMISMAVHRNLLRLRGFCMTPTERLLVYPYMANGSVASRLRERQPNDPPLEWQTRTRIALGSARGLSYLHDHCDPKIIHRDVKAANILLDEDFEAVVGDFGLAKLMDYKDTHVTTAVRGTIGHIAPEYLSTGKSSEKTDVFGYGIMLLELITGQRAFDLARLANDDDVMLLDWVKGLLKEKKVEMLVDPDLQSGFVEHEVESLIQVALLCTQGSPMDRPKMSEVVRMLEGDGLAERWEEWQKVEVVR
An outline of the steps: as §1

The test system of another assay is T2, LOC_OS04G41100-cb001.
T2 sequence (whole entry): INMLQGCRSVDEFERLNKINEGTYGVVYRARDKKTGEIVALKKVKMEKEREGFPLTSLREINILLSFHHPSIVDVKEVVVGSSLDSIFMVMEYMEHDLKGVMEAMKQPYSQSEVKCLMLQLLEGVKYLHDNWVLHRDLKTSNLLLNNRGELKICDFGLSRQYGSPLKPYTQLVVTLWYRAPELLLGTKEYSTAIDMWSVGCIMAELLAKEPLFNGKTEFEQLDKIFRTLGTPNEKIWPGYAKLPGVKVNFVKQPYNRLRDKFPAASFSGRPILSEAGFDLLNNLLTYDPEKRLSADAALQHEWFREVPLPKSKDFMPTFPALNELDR
An outline of the steps:
as §1
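Further: purified Escherichia coli-expressed rice kinase domain construct.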

As for `COc1ccc(C(=O)Nc2sc3c(c2C(N)=O)CCCC3)cc1OC`, the “thermal shift delta Tm” value with LOC_OS01G57100-cb003 was found to be 1.3 °C; in the assay on LOC_OS01G60330-cb001 it was 1.24 °C; with LOC_OS01G60700-cb002, 1.23 °C; in the assay with LOC_OS01G63280-cb003 it was 0.62 °C; in the assay on LOC_OS01G67340-cb003, 1.69 °C; in the assay on LOC_OS01G70970-cb002 it was 0.41 °C. Besides, the “thermal shift delta Tm” value in the assay with LOC_OS02G07810-cb001 stood at 1.01 °C; in the assay with LOC_OS02G08530-cb003, 2.12 °C; with LOC_OS02G14120-cb001 it was 2.58 °C; in the assay on LOC_OS02G17970-cb001, 0.27 °C; with LOC_OS02G45750-cb003, 3.21 °C; in the assay on LOC_OS02G54510-cb004 it was 0.13 °C. Also, the “thermal shift delta Tm” value in the assay on LOC_OS03G04050-cb001 was determined as 0.38 °C; with LOC_OS03G12390-cb001, 0.22 °C; with LOC_OS03G27990-cb004 it was 0.12 °C; in the assay on LOC_OS03G50450-cb001, 0.38 °C; in the assay on LOC_OS03G50810-cb003, 1.2 °C; in the assay on LOC_OS04G35114-cb001, 3.8 °C. In addition, the “thermal shift delta Tm” value in the assay with LOC_OS04G38480-cb003 stood at 3.31 °C; with LOC_OS04G41100-cb001 it was 0.28 °C.

`C=CC(=O)Nc1cccc(Sc2nc(Nc3ccc(N4CCN(C)CC4)cc3)ncc2Cl)c1`: the “thermal shift delta Tm” value with LOC_OS01G57100-cb003 was -1.98 °C; in the assay with LOC_OS01G60330-cb001 it was 1.15 °C; with LOC_OS01G60700-cb002, 0.75 °C; in the assay with LOC_OS01G63280-cb003 it was 0.45 °C; with LOC_OS01G67340-cb003 it was 0.87 °C; with LOC_OS01G70970-cb002 it was 7.21 °C. Besides, the “thermal shift delta Tm” value in the assay on LOC_OS02G07810-cb001 amounted to 0.82 °C; in the assay on LOC_OS02G08530-cb003, 2.38 °C; in the assay with LOC_OS02G14120-cb001, 6.55 °C; with LOC_OS02G17970-cb001 it was 0.58 °C; in the assay on LOC_OS02G45750-cb003, 1.15 °C; in the assay with LOC_OS02G54510-cb004, 0.86 °C. In addition, the “thermal shift delta Tm” value in the assay on LOC_OS03G04050-cb001 amounted to 0.43 °C; in the assay with LOC_OS03G12390-cb001, 2.55 °C; with LOC_OS03G27990-cb004, 2.86 °C; in the assay with LOC_OS03G50450-cb001, 1.29 °C; in the assay with LOC_OS03G50810-cb003, 4.92 °C; in the assay with LOC_OS04G35114-cb001 it was 4.33 °C. In addition, the “thermal shift delta Tm” value came to 1.07 °C in the assay on LOC_OS04G38480-cb003 and 1.47 °C in the assay with LOC_OS04G41100-cb001.

For `O=C1NCCc2[nH]c(-c3ccncc3)cc21`, the “thermal shift delta Tm” value with LOC_OS01G57100-cb003 was 1.88 °C; in the assay with LOC_OS01G60330-cb001 it was 1.38 °C; in the assay with LOC_OS01G60700-cb002, 0.92 °C; in the assay with LOC_OS01G63280-cb003 it was 0.5 °C; in the assay with LOC_OS01G67340-cb003, 1.42 °C; in the assay with LOC_OS01G70970-cb002 it was 0.32 °C. The “thermal shift delta Tm” value in the assay with LOC_OS02G07810-cb001 came to 0.78 °C; in the assay with LOC_OS02G08530-cb003 it was 2.64 °C; with LOC_OS02G14120-cb001, 1.75 °C; with LOC_OS02G17970-cb001 it was 0.79 °C; in the assay on LOC_OS02G45750-cb003 it was 0.39 °C; in the assay on LOC_OS02G54510-cb004, 0.14 °C. The “thermal shift delta Tm” value amounted to 0.37 °C in the assay on LOC_OS03G04050-cb001; 3.14 °C in the assay on LOC_OS03G12390-cb001; 0.51 °C with LOC_OS03G27990-cb004; 0.87 °C in the assay with LOC_OS03G50450-cb001; 0.45 °C in the assay on LOC_OS03G50810-cb003; 0.84 °C in the assay with LOC_OS04G35114-cb001. Moreover, the “thermal shift delta Tm” value in the assay on LOC_OS04G38480-cb003 amounted to 0.45 °C; in the assay with LOC_OS04G41100-cb001, 1.14 °C.

`O=c1c(-c2ccc(O)cc2)coc2cc(O)cc(O)c12` [Genistein]: the “thermal shift delta Tm” value in the assay with LOC_OS01G57100-cb003 is -0.59 °C; in the assay with LOC_OS01G60330-cb001, 0.72 °C; in the assay on LOC_OS01G60700-cb002, 1.28 °C; in the assay with LOC_OS01G63280-cb003, 0.16 °C; in the assay with LOC_OS01G67340-cb003, -0.02 °C; with LOC_OS01G70970-cb002, 0.33 °C. The “thermal shift delta Tm” value was 0.97 °C with LOC_OS02G07810-cb001; 1.28 °C in the assay on LOC_OS02G08530-cb003; -1.28 °C with LOC_OS02G14120-cb001; 1.58 °C with LOC_OS02G17970-cb001; -0.47 °C with LOC_OS02G45750-cb003; -0.37 °C with LOC_OS02G54510-cb004. The “thermal shift delta Tm” value in the assay on LOC_OS03G04050-cb001 was -0.01 °C; in the assay on LOC_OS03G12390-cb001 it was 1.8 °C; with LOC_OS03G27990-cb004, 0.92 °C; in the assay on LOC_OS03G50450-cb001 it was 0.14 °C; in the assay on LOC_OS03G50810-cb003, 0.36 °C; with LOC_OS04G35114-cb001 it was -1.3 °C. Besides, the “thermal shift delta Tm” value in the assay with LOC_OS04G38480-cb003 is -1.76 °C; in the assay with LOC_OS04G41100-cb001, -0.75 °C.

Regarding `CS(=O)(=O)CCNCc1ccc(-c2ccc3ncnc(Nc4ccc(OCc5cccc(F)c5)c(Cl)c4)c3c2)o1`, the “thermal shift delta Tm” value is 0.92 °C in the assay with LOC_OS01G57100-cb003; 1.06 °C in the assay with LOC_OS01G60330-cb001; 1.49 °C in the assay with LOC_OS01G60700-cb002; 0.35 °C in the assay with LOC_OS01G63280-cb003; -0.49 °C in the assay on LOC_OS01G67340-cb003; 0.26 °C in the assay on LOC_OS01G70970-cb002. Moreover, the “thermal shift delta Tm” value in the assay with LOC_OS02G07810-cb001 is 1.15 °C; in the assay on LOC_OS02G08530-cb003, 0.58 °C; in the assay on LOC_OS02G14120-cb001 it was -0.53 °C; in the assay on LOC_OS02G17970-cb001, 0.69 °C; with LOC_OS02G45750-cb003, -0.27 °C; in the assay with LOC_OS02G54510-cb004, 0.18 °C. Besides, the “thermal shift delta Tm” value in the assay with LOC_OS03G04050-cb001 came out at 0.24 °C; in the assay on LOC_OS03G12390-cb001, 0.39 °C; with LOC_OS03G27990-cb004 it was 0.11 °C; with LOC_OS03G50450-cb001, 0.01 °C; with LOC_OS03G50810-cb003 it was 0.17 °C; with LOC_OS04G35114-cb001 it was 0.48 °C. In addition, the “thermal shift delta Tm” value with LOC_OS04G38480-cb003 is 0.99 °C; in the assay on LOC_OS04G41100-cb001 it was 0.27 °C.

With `Cn1cc(-c2cnn3c(N)c(Br)c([C@@H]4CCCNC4)nc23)cn1`, the “thermal shift delta Tm” value in the assay on LOC_OS01G57100-cb003 is -0.78 °C; in the assay on LOC_OS01G60330-cb001, 1.36 °C; in the assay on LOC_OS01G60700-cb002 it was 0.1 °C; in the assay on LOC_OS01G63280-cb003, 0.91 °C; in the assay with LOC_OS01G67340-cb003, 0.29 °C; in the assay on LOC_OS01G70970-cb002, 0.3 °C. Moreover, the “thermal shift delta Tm” value in the assay on LOC_OS02G07810-cb001 is 2.88 °C; in the assay on LOC_OS02G08530-cb003, 0.14 °C; in the assay on LOC_OS02G14120-cb001, 3.6 °C; in the assay on LOC_OS02G17970-cb001, -0.03 °C; in the assay with LOC_OS02G45750-cb003 it was 2.88 °C; in the assay on LOC_OS02G54510-cb004, 0.55 °C. Besides, the “thermal shift delta Tm” value with LOC_OS03G04050-cb001 stood at 0.3 °C; in the assay with LOC_OS03G12390-cb001, 0.78 °C; in the assay on LOC_OS03G27990-cb004, 0.85 °C; with LOC_OS03G50450-cb001, 0.38 °C; with LOC_OS03G50810-cb003, 1.12 °C; in the assay on LOC_OS04G35114-cb001, 1.17 °C. Also, the entries for the “thermal shift delta Tm” value in the assay on LOC_OS04G38480-cb003 and with LOC_OS04G41100-cb001 were 2.62 °C and 0.97 °C, respectively.
